Test [1] can be described thus: NCI Yeast Anticancer Drug Screen. Data for the rad50 strain (AID 155).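 Note: 0% = growth of vehicle-only cultures of the same strain.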 Conditions: S. cerevisiae rad50 strain growth inhibition; at 50.0 µM; stronger effect = higher value. A digest of the protocol:
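Yeast carrying a defined DNA repair defect were exposed to test compounds, and growth was compared with vehicle-treated controls to give percent inhibition.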

Test [2] can be described thus: NCI Yeast Anticancer Drug Screen. Data for the mec2-1 strain (AID 157). Conditions: S. cerevisiae mec2-1 strain, at 50.0 µM, stronger effect = higher value. A digest of the protocol: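 Growth inhibition is read against vehicle-treated controls after compound exposure of the mec2-1 yeast strain, which is defective in DNA damage repair or cell cycle control.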
Test [3] in a line: NCI Yeast Anticancer Drug Screen. Data for the sgs1 mgt1 strain (AID 161).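 Note: 0% = growth of cultures given vehicle only.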 The following applies: S. cerevisiae sgs1 mgt1 strain, at 50.0 µM, stronger effect = higher value. In outline:
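Percent growth inhibition was derived by comparing compound-exposed mutant yeast with vehicle-exposed cultures. The strain carries alterations in DNA damage repair.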

Test [4] is described as follows: NCI Yeast Anticancer Drug Screen. Data for the cln2 rad14 strain (AID 165).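 Note: 0% = growth equal to vehicle treated cultures.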 The following applies: S. cerevisiae cln2 rad14 strain, at 50.0 µM, stronger effect = higher value. In outline:
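Growth inhibition, relative to vehicle-treated controls, is the read-out. The test organism is a yeast strain with defined genetic alterations, cln2 rad14.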

Test [5] can be described thus: NCI Yeast Anticancer Drug Screen. Data for the bub3 strain (AID 167). Conditions: S. cerevisiae bub3 mutant strain, at 50.0 µM, stronger effect = higher value. A digest of the protocol: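 Compounds were applied to a genetically altered yeast strain carrying a cell-cycle control defect. Growth inhibition was scored against vehicle-treated controls.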
Test [6] can be described thus: NCI Yeast Anticancer Drug Screen. Data for the mlh1 rad18 strain (AID 175). Conditions: S. cerevisiae mlh1 rad18 strain growth inhibition; at 50.0 µM; stronger effect = higher value. In outline: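 Cells of a genetically altered yeast strain, deficient in DNA damage repair, were treated with compound. Their growth was then compared with that of vehicle-treated cultures to give inhibition.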

About 79,000 compounds went through this panel and 15% of them were active in at least one assay; those are over-represented in the sample as a whole. Values without a mark were called inactive. The source made the active and inactive calls. Cut-off read from the data, not from the text of the source: active = growth inhibition above about 70%; inactive = the rest. Where a SMILES comes first, the peptide text is derived from it. The star is where a group is joined. ONb = O=[N+]([O-])c1ccc(CO*)cc1; Boc = CC(C)(C)OC(=O)*

The record followed here is PubChem BioAssay (NCI).

For `CN(C)c1nc(S(C)(=O)=O)nc2nc(S(C)(=O)=O)[nH]c12`, the growth inhibition is 2.45% in test [1]; -19.1% in test [2]; -4% in test [3]; -47% in test [4]; 1.95% in test [5]; -17.6% in test [6].

Consider `COc1ccc2c(c1)OCc1c-2oc2ccccc2c1=O`, for which the growth inhibition was -24.8% in test [1]; -4.55% in test [2]; -10.9% in test [3]; -25.4% in test [4]; -3.95% in test [5]; -5.3% in test [6].

For the compound `O=C(NNc1ccccc1)C1C2CC3OC(=O)C1C3C2` (stereo not given), the growth inhibition in test [1] is 54%; in test [2], 82.1% (active); in test [3] it was 77.6% (active); in test [4] it was 52.4%; in test [5], 79.8% (active); in test [6], 68.5%.

Regarding `CCCCCCCCCC1CC(=O)OC23CCCC(=O)C12O3` (stereo not given), the growth inhibition in test [1] is -10.8%; in test [2] it was -32%; in test [3], 9.2%; in test [4], 15.8%; in test [5] it was -8%; in test [6], -17.6%.

Regarding `CCC1CCC(OC(=O)Nc2cccc3ccccc23)CC1` (stereo not given), the growth inhibition in test [1] is 12.2%; in test [2], -26.1%; in test [3], -5.35%; in test [4], 3.7%; in test [5], 4.85%; in test [6] it was -10.4%.

With `N[C@@H](CCC(=O)NC(Cc1ccccc1)C(=O)NCP(=O)(O)O)C(=O)O` (stereo not given in full), the growth inhibition is -60.9% in test [1]; -17.9% in test [2]; -45.9% in test [3]; -1.75% in test [4]; -10.5% in test [5]; -55.4% in test [6].

As to `CCC(C)NC(=O)/C=C/C(=O)NC(C)CC` (stereo not given), the growth inhibition in test [1] is 5.4%; in test [2], -4.25%; in test [3], -5.75%; in test [4] it was -29.7%; in test [5], 4.95%; in test [6], 8.5%.

Consider `CCCC(C)C(=O)OC1CCCC1` (stereo not given), for which the growth inhibition is 11% in test [1]; -8.1% in test [2]; 5.3% in test [3]; -5.1% in test [4]; 13.6% in test [5]; 2.95% in test [6].

Turning to `CC(C)CC(NC(=O)OC(C)(C)C)C(=O)NC(CCC(=O)OCc1ccc([N+](=O)[O-])cc1)C(=O)OCc1ccc([N+](=O)[O-])cc1` (stereo not drawn) (Boc-Leu-Glu(ONb)-ONb; configuration not given here), the growth inhibition in test [1] was -9.3%; in test [2], -25.5%; in test [3] it was -4.5%; in test [4] it was 4%; in test [5] it was -10.1%; in test [6], 8.35%.

As for `CCOC(=O)C1=C(O)c2ccc(OC)cc2C(=O)C1=O`, the growth inhibition is -5.5% in test [1]; -10.5% in test [2]; 12.7% in test [3]; 2.05% in test [4]; -9% in test [5]; 0.3% in test [6].

On to `CCOC(=O)c1ccc[n+]([O-])c1`, for which the growth inhibition in test [1] was -2.35%; in test [2] it was -9.95%; in test [3] it was -18.6%; in test [4], -107%; in test [5], -13.2%; in test [6], -10.8%.

`CC(COCc1ccccc1)NCc1ccccc1` (stereo not given): the growth inhibition in test [1] is -7.35%; in test [2] it was -27.6%; in test [3], 9.3%; in test [4] it was -9.15%; in test [5] it was -3.35%; in test [6] it was 13.2%.

Turning to `c1ccc(-c2nc(-c3ccccc3)n3nc4c(c3c2-c2ccccc2)CCCCCC4)cc1`, the growth inhibition in test [1] is -6.65%; in test [2] it was 5.65%; in test [3], -19.6%; in test [4], -8.55%; in test [5], -0.35%; in test [6], 0.2%.

Turning to `Cc1c2cnccc2c(C)c2c1c1ccccc1n2CCNCc1ccccc1`, the growth inhibition in test [1] is 98.2% (active); in test [2], 50.4%; in test [3] it was 92.7% (active); in test [4], -7.75%; in test [5], 1.15%; in test [6] it was 66.7%.

As for `C=C(c1ccc(OC)cc1)c1cc(C(C)(C)C)c(O)c(C(C)(C)C)c1`, the growth inhibition was -4.45% in test [1]; -1.75% in test [2]; -17.9% in test [3]; 51.8% in test [4]; -4.65% in test [5]; 0.35% in test [6].

For the compound `COc1cc(Nc2nc3cc(C(F)(F)F)ccc3nc2-c2ccccc2)cc(OC)c1OC`, the growth inhibition in test [1] is 15.4%; in test [2], -4.8%; in test [3], -26.4%; in test [4], -11.8%; in test [5] it was -10.4%; in test [6] it was -23.9%.

Turning to `CC(C)CCCC(C)C1CCC2C3CC=C4C(C)(C)C(OC(=O)c5ccccc5)CCC4(C)C3CCC12C` (stereo not given), the growth inhibition was 13.9% in test [1]; -6.6% in test [2]; -4.35% in test [3]; -4.35% in test [4]; 5.85% in test [5]; -1.3% in test [6].

Take `Nc1nnnn1CCc1ccccc1`: the growth inhibition in test [1] was 7.75%; in test [2], 6.3%; in test [3] it was -4%; in test [4] it was -10.8%; in test [5], 4.4%; in test [6], 9.75%.

For the compound `NCCNc1nc(NCCN)nc(N(CCN)CCN)n1`, the growth inhibition in test [1] is 4.85%; in test [2] it was -4.9%; in test [3] it was 7.6%; in test [4] it was 9%; in test [5], -17.3%; in test [6], 4.05%.

Take `Nc1ccnc(Cl)n1`: the growth inhibition was -2.45% in test [1]; -6.05% in test [2]; -13.2% in test [3]; 0.4% in test [4]; 0.4% in test [5]; -0.95% in test [6].
